The values that follow come from PubChem BioAssay (NCI).

Holding throughout (experiment): NCI-60 one-dose screen, 48 h (100 = growth as untreated, 0 = no growth, -100 = all killed)
What all share (settings): 10 µM unless noted

For test [1], the system named is NCI-H23 lung.
The subject of test [2] is NCI-H226 lung.
Test [3] concerns NCI-H322M lung.
For test [4], the system named is HOP-62 NSCLC.
Test [5] deals with NCI-H460 lung.
In test [6] the test system is NCI-H522 lung.
Test [7] concerns A549/ATCC NSCLC.
The subject of test [8] is 786-0 renal.
Test [9] deals with COLO 205 colon.

This is part of a sample that, as a whole, favours compounds with a hit. Of some 83,000 tested, about 20% had one in any assay.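 Interpretation: 100, growth as untreated; towards 0, rising growth inhibition; 0, no net growth; 0 to -100, cell death. Compounds scoring below 10 were considered active.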 Values without a mark were called inactive. The source made the active and inactive calls.

As to `Cc1c2c(cc3c1[nH]c1ccccc13)C=NCC2`, the growth in test [1] is 88.7%; in test [2], 93%; in [3], 99.7%; in test [4] it was 96%; in test [5], 95.5%; in [6], 75.1%. Besides, the growth in test [7] was 91.5%; in test [8], 80.8%; in [9] it was 78.2%.
For the molecule `Cc1c(C(=O)CCl)c(=O)n(-c2ccccc2)n1C`, the growth was 72.7% in [1]; 104% in test [2]; 101% in [3]; 105% in test [4]; 81.2% in test [5]; -34.4% (active) in [6]. Besides, the growth was 83.5% in [7], 88.6% in test [8] and 48.7% in test [9].
Consider `Cc1ccc(C(=O)CC(=O)C(F)(F)C(F)(F)C(F)(F)F)s1`, for which the growth is 105% in test [1]; 103% in [2]; 105% in [3]; 96.9% in test [4]; 111% in test [5]; 121% in test [6]. The growth in test [7] is 104%; in test [8], 97.2%; in test [9], 119%.
For the molecule `C/C(=N\NC(=O)CSc1nc2ccccc2c(=O)n1CCc1ccc(S(N)(=O)=O)cc1)c1ccc(Br)cc1`, the growth in test [1] is 60.4%; in [2], 95.2%; in test [3], 97.2%; in [4] it was 77.4%; in [5], 30.8%; in test [6] it was 62.5%. The values for the growth in [7], in test [8] and in test [9] were 47.3%, 49.8% and 93.6%, respectively.
In the case of `CS(=O)(=O)c1ccc(C(=O)N2N=C(c3ccccc3)CC2c2ccc3c(c2)OCO3)cc1` (stereo not given), the growth was 101% in [1]; 88.7% in test [2]; 99.6% in [3]; 83.1% in [4]; 98.5% in test [5]; 87.2% in test [6]. Besides, the growth in [7] was 80.2%; in test [8], 90.8%; in [9], 81.4%.
On to `c1ccc(-c2nnn(-c3ccccc3)n2)cc1`, for which the growth in [1] was 105%; in test [2], 91.4%; in test [3] it was 100%; in [4] it was 95.8%; in [5], 114%; in test [6] it was 89.7%. Besides, the values for the growth in test [7], in [8] and in test [9] were 99.7%, 104% and 117%, respectively.
As for `O=C1CCCN1C(O)CCN(Cc1ccccc1)Cc1ccc(Cl)cc1` (stereo not given), the growth in test [1] is 103%; in [2], 105%; in test [3] it was 95.5%; in test [4] it was 104%; in test [5] it was 105%; in test [6], 93.3%. Besides, the growth was 103% in test [7], 95.7% in [8] and 124% in [9].
For `CC(=O)O[C@H]1CC[C@]2(C)[C@H]3CC=C4[C@@H]5CC(C)(C)CC[C@]5(C(=O)OCC(COC(=O)C(Cl)Cl)(COC(=O)C(Cl)Cl)NC(=O)C(Cl)Cl)CC[C@@]4(C)[C@]3(C)CC[C@H]2C1(C)C`, the growth in test [1] was 87.6%; in test [2], 94.2%; in test [3], 89.1%; in test [4], 79%; in test [5], 49.4%; in test [6] it was 41.1%. Moreover, the figures for the growth in test [7], in test [8] and in test [9] were 31.5%, 63.9% and 47.8%, respectively.
`O=[N+]([O-])c1ccc(SSc2ccc([N+](=O)[O-])cc2Cl)c(Cl)c1`: the growth in test [1] was 89%; in test [2] it was 87.5%; in test [3], 98.2%; in [4], 112%; in test [5], 92.2%; in [6], 85.1%. Besides, the figures for the growth in [7], in [8] and in [9] were 96.3%, 102% and 127%, respectively.
As for `COC1(OC)C2(Cl)CCC1(Cl)C(Cl)=C2Cl`, the growth was 99.4% in [1]; 98.2% in [2]; 100% in test [3]; 129% in test [4]; 106% in test [5]; 97% in [6]. Moreover, the growth in test [7] was 95.6%; in test [8], 102%; in test [9] it was 128%.
With `CC(C)C/C=C/C=C/C(=O)N[C@@H](CC(N)=O)C(=O)N[C@@H]1C(=O)N[C@H](c2ccc(O)cc2)C(=O)N[C@H](CCCN)C(=O)N[C@H]([C@@H](C)O)C(=O)N[C@H](c2ccc(O)cc2)C(=O)N[C@H](c2ccc(O)cc2)C(=O)N[C@H]([C@H](C)O)C(=O)N[C@H](Cc2ccccc2)C(=O)N[C@H](CCCN)C(=O)N[C@H](c2ccc(O[C@H]3O[C@@H](CO)[C@@H](O)[C@@H](O)[C@H]3O[C@@H]3O[C@H](CO)[C@H](O)[C@H](O)[C@@H]3O)cc2)C(=O)N[C@H]([C@H](C)O)C(=O)N[C@H](c2ccc(O)cc2)C(=O)NCC(=O)N[C@H](CC(C)C)C(=O)N[C@H](C)C(=O)N[C@H](c2ccc(O)c(Cl)c2)C(=O)O[C@@H]1C(N)=O`, the growth was 39.5% in [1]; 68.6% in test [2]; 57.5% in test [3]; 53.4% in [4]; 15.6% in test [5]; 78.1% in [6]. The growth was 91.8% in [7], -48.7% (active) in test [8] and 101% in [9].
On to `S=C(Nc1ccc(Cl)cc1)Nc1ccc(Cl)cc1` (tested in a mixture with another compound), for which the growth in [1] is 1.65% (active); in test [2] it was 16.4%; in test [3] it was 4.59% (active); in [4], 6.8% (active); in [5], -17.4% (active); in test [6] it was -27.9% (active). Further, the growth in test [7] was 1.68% (active); in test [8] it was 22.1%; in test [9], -95.7% (active).
In the case of `CN1C(=O)C(C2=NNC(c3ccccc3C(=O)O)C2)C(=O)N(C)C1=O` (stereo not given), the growth in test [1] was 106%; in [2], 99.8%; in test [3] it was 87.8%; in [4], 98.3%; in test [5], 106%; in test [6], 83.7%. Also, the results for the growth in test [7], in [8] and in test [9] were 98.6%, 101% and 108%, respectively.
Take `CS(=O)(=O)c1ccc(C(=O)N/N=C/c2ccccc2O)cc1`: the growth in test [1] is 54.8%; in test [2] it was 55.2%; in test [3], 38.4%; in test [4], 28.3%; in test [5], 14.1%; in test [6], 15.1%. Besides, the growth in [7] is 38.8%; in [8] it was 33%; in test [9] it was 31.2%.
Regarding `CCSc1cnnc2ccccc12`, the growth in [1] was 101%; in test [2], 101%; in [3], 118%; in test [4], 104%; in test [5], 118%; in test [6] it was 97.8%. The growth is 108% in [7], 109% in test [8] and 111% in test [9].
